Bioassay records deposited in PubChem BioAssay by National Center for Advancing Translational Sciences (NCATS).
BRCA1 expr act: increases BRCA1 expression. MCF7-BRCA1-FFLuc reporter, luminescence, 48 h; response scale: scaled: vehicle 0%, 10 µM genistein 100%. Potency, µM (series often up to 46.1 µM), without a hit: at the highest dose activation, usual class: activators. 380,000 tested, 1.1% active. AID 624202; further: nearly all actives have a fitted effect of over 80% in size
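Using MCF7 cells harboring a BRCA1 firefly luciferase reporter, plated 2 h before compound pinning, the screen measured luminescence after 48 h incubation. Responses were normalized to DMSO and 10 microM genistein, then fitted for concentration-effect.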
GLP1R cytotox: cytotoxic in the GLP-1 receptor inverse agonist counter-screen. Potency, µM (highest dose often 38.3 µM), for inactives: top-dose activity change, negative = inhibition, most hits filed as inhibitors. 410,000 tested, 0.13% active. HEK293 cAMP-luciferase reporter cells, luminescence, 24 h. AID 624418;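 further: loss of luciferase light is scored as toxicity; on the % scale 0 is the no-effect control and ±100 the full control effect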
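To flag toxic compounds, the library was rerun on cells for 24 hr at 37 deg C and 5% CO2. Viability-linked luminescence was captured 12 min after adding luciferase detection reagent.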
GLP1R ag: agonists of human GLP-1 receptor; Potency, µM (highest dose often 45.6 µM), without a hit: at the top dose activation, hits mostly activators; 380,000 tested, 0.007% active; HEK293 GLP-1R CRE-luciferase, luminescence, 4-6 h; cells express a hypersensitive GLP-1R form; P43220; further: % of control where 0% means no effect
Target sequence (P43220 whole entry, looked up): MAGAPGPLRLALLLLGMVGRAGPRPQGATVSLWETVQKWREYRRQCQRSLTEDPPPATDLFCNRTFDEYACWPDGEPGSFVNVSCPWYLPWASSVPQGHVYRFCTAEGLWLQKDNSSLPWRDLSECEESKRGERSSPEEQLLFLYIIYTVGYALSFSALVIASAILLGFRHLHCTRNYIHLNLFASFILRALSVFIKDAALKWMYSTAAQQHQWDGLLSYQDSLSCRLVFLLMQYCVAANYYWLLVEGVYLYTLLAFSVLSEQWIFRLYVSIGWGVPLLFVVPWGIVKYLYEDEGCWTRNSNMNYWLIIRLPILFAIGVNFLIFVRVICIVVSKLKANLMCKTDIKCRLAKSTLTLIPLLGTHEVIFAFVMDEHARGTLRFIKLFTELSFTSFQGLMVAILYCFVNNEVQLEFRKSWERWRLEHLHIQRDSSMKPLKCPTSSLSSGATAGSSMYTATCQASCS
Integrin act MD: activators of alpha7 integrin expression for muscular dystrophy | alpha7betagal myoblasts, beta-gal FDG fluorescence, 48 h | Potency, µM (titrated, usually from 38.3 µM), without a hit: top-dose activation, actives largely listed as activators | 350,000 tested, 0.064% active | AID 624291;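 further: 100% = response of the positive control SU9516; nearly all actives have a fitted effect of over 60% in size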
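alpha7betagal+/- myoblasts (passage 13, 250/well) treated 48 h at 37C with compounds at 1:260 dilution of DMSO stock. Lysed, then beta-galactosidase activity read as FDG fluorescence (ex 480/em 540) after 30 min, with pre-read for autofluorescence.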
GLP1R inv ag: acts as inverse agonist at human GLP-1 receptor; P43220; HEK293 GLP-1R CRE-luciferase, luminescence, 24 h; GLP-1R form is constitutively active; Potency, µM (titrated, usually from 38.3 µM), for inactives: at the top dose activity change, negative = inhibition, actives largely listed as inhibitors; 410,000 tested, 1.6% active; further: on the % scale 0 is the no-effect control and ±100 the full control effect; nearly all actives have a fitted effect of over 55% in size
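Cells are plated, allowed 12 hours at 37 deg C, then treated with compounds for 24 hr before luciferase detection reagent is added and luminescence is read after 12 min at room temperature. The HEK293 line carries constitutively active GLP-1R with a cAMP-responsive reporter.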
* marks the source's active call; other numbers are inactive results; ? = inconclusive; nt = not tested or not shown. Hits are enriched below; roughly 2.7% of the tested compounds scored in any of these assays. The call rests on the fitted dose curve; in most records, active means well fitted curve in the direction sought with a large enough effect; inconclusive means small, poorly fitted or top-dose-only effect, or another doubt; inactive means no such curve, though single readings can be large; an effect the other way counts as inactive or inconclusive. Potency means the concentration at half of the fitted maximal effect.

SMILES	BRCA1 expr act	GLP1R cytotox	GLP1R ag	Integrin act MD	GLP1R inv ag
CCOc1ccccc1NC(=O)NC1CC2CCCC(C1)N2Cc1nnnn1CCc1ccccc1 (stereo not given)	-21%	9%	-4%	?	10µM*
COc1cccc(CNC(=O)C2CCCN(c3nnc(-n4c(C)ccc4C)s3)C2)c1OC (stereo not given)	0%	4%	nt	nt	-5%
CC1CCN(c2nc3ccc(C(=O)NC(C)C)cc3s2)CC1	-41%	6%	nt	nt	5µM*
Fc1ccccc1CSc1nnc(-c2cccs2)o1	4µM*	-9%	2%	-8%	-28%
Cc1ccccc1NC(=O)Cn1c(=O)oc2cc(Br)ccc21	nt	-6%	nt	nt	-24%
COC(=O)c1ccc(NC(=O)CSc2nccn2Cc2ccc(Cl)cc2)cc1	nt	0%	nt	nt	-14%
CCN1C(=O)[C@H]2[C@@H](c3ccc(-c4cccc(Cl)c4)c(OC)c3)N[C@@](CC(C)C)(C(=O)OC)[C@H]2C1=O	-57%	-2%	-6%	-23%	7.9µM*
C/C(=N\NC(=O)c1ccc(Br)cc1)C1C(=O)c2ccccc2C1=O	28%	10µM*	-8%	1%	?
CCOC(=O)c1sc(NC(=O)c2ccccc2)cc1C	?	-12%	7%	18%	-4%
CC(C)(C)OC(=O)N(CCc1ccccc1)Cc1cccc(OCc2cccc(NC(=O)C3CCC3)c2)c1	-26%	7%	-2%	-7%	?
CCOc1c(Br)cc(CNC2CCCCCCC2)cc1OC	-69%	2%	-1%	-27%	3.2µM*
CC(C)(C)c1ccc(C(=O)N2CCC(=O)N(C(COCc3ccccc3)Cc3ccccc3)CC2)cc1 (stereo not given)	-64%	?	7%	-43%	?
O=C1NCCN/C1=C\C(=O)c1cccc(Br)c1	11µM*	-9%	11%	7%	7%
CCOC(=O)c1c(-c2ccccc2)oc2ccc(OC(C)C(=O)O)cc12 (stereo not given)	-26%	7%	5%	28%	16%
S=C(NCc1ccccc1)Nc1cccc(Cl)c1	3%	10µM*	-1%	-49%	?
CCC(=O)Oc1c(S(=O)(=O)c2ccc(C)cc2)c(C)nn1C(C)(C)C	-4%	?	-10%	-11%	?
CN(C)c1ccc(/C=C(\C#N)c2ccccc2)cc1	2.8µM*	?	6%	-18%	?
CCC(C)NC(=O)C(=O)Nc1c2c(nn1-c1ccccc1)CS(=O)(=O)C2 (stereo not given)	nt	22%	nt	nt	26%
COc1ccc(OCc2cc(-c3ccc(Cl)cc3)no2)cc1	21%	-3%	16%	-11%	30%
COc1ccc(-c2ccc(NC(=O)c3ccc(Br)o3)cc2)nn1	4µM*	3%	1%	2%	11%
O=C(O)c1ccc(COc2ccc([N+](=O)[O-])cc2Cl)cc1	13µM*	-22%	-6%	-5%	14%
CC1(C(=O)O)CCC2(C)CCC3(C)C(=CC(=O)C4C5(C)CCC(O)C(C)(C)C5CCC43C)C2C1 (stereo not given)	nt	nt	-3%	nt	nt
COc1ccccc1C(=O)Nc1ccnn1C1CCN(Cc2cn(C)c3ccccc23)CC1	-41%	-28%	3%	-72%	11µM*
O=C(Cc1ccccc1)Nc1ccc(Br)c(Cl)c1	-4%	8%	-8%	?	14%
COc1ccc(NC(=O)CCc2c(C)nn(-c3ccc(N4CCCC4)nn3)c2C)cc1Cl	nt	-9%	nt	nt	22%
SMILES	BRCA1 expr act	GLP1R cytotox	GLP1R ag	Integrin act MD	GLP1R inv ag
N#Cc1nc(-c2cccs2)oc1NCCc1ccccc1	11µM*	-5%	25%	-29%	?
CCOC(=O)c1c(C)[nH]c(C)c1S(=O)(=O)N1CCN(c2cccc(C(F)(F)F)c2)CC1	nt	?	nt	nt	5.6µM*
Cc1ccc(OCc2nc(-c3ccccn3)n[nH]2)cc1	81%	2.5µM*	-2%	-14%	?
O=C(N/N=C/C(Br)=C/c1ccccc1)c1ccccc1F	?	?	31%	-76%	135%
CC(=O)N1c2ccc(S(=O)(=O)N3CCCCCC3)cc2CC1C(=O)NCc1ccccc1F (stereo not given)	0%	-14%	nt	nt	12%
COc1ccc(C(=O)NCc2ccc3c(c2)CCN3C(=O)c2ccncc2)cc1	nt	0%	nt	nt	-8%
O=C(NC(=O)c1ccc(Cl)cc1)OC1CCCCC1	13µM*	2%	0%	-13%	0%
Cc1ccc(NC(=O)c2ccc(OC(=O)COc3ccc(Cl)cc3C)cc2)cc1	?	-9%	-35%	15%	26%
CCOc1ccc(-n2cc(-c3ccccc3)c3c(NCc4ccc(F)cc4)ncnc32)cc1	nt	-3%	nt	nt	1.4µM*
COCC(=O)OC1CCn2c1nc1c2C(=O)C(C)=C(NC(C)=O)C1=O (stereo not given)	-83%	11µM*	-13%	-58%	10µM*
COc1ccc(S(=O)(=O)n2ccc(C(C)Oc3ccc(-c4ccccc4)c(F)c3)n2)cc1 (stereo not given)	-71%	0%	4%	-35%	8.9µM*
Cc1ccc(C(=O)N/N=C2\CCc3ccccc32)c(C)c1	?	-7%	-1%	23%	?
Cc1ccc(NC(=O)COc2ccccc2CNC(C)(C)CC(C)(C)C)cc1	-81%	?	-6%	14µM*	?
O=C(NC(=S)Nc1ccc(Br)cn1)c1cccs1	51%	?	3%	?	?
CCC(=O)Nc1ccc(NC(=O)c2cccc(OC)c2)nc1	11µM*	-11%	6%	-17%	-5%
C=CCc1cccc(/C=N/NC(=O)CNc2ccccc2)c1O	-90%	?	-11%	-36%	3.5µM*
COc1ccc(NC(=O)NC2COc3ccccc3C2)cc1Cl (stereo not given)	nt	-12%	nt	nt	-19%
COc1cccc(COc2ccc3c(C)cc(=O)oc3c2)c1	2.8µM*	-1%	28%	-21%	15%
Cc1ccc(-n2ncc3c(NC4CCCCCC4)ncnc32)cc1	nt	-13%	nt	nt	4.5µM*
COCCn1c(=N)c(S(=O)(=O)c2ccc(F)cc2)cc2c(=O)n3ccccc3nc21	17%	155%	5%	13%	181%
CCCOc1ccc(C2C(=O)N(C3CCCCCC3)CC(=O)N2Cc2ccc(OC)cc2)cc1OC (stereo not given)	nt	7%	nt	nt	11%
O=C1OCCN1C(=O)[C@H]1[C@H](c2ccc([N+](=O)[O-])cc2)C(c2ccc(F)cc2)=NN1c1ccccc1	-24%	-11%	0%	32%	?
COc1cc(NC(=O)CC2C(=O)N(c3cccc(C)c3)C(=O)N2Cc2ccco2)cc(OC)c1 (stereo not given)	nt	-12%	nt	nt	-20%
S=C1NC2(CCCCC2)NN1c1ccccc1	-16%	-24%	7%	-1%	?
O=C(CS(=O)(=O)c1ccccc1)Nc1ccc(Cl)cn1	27%	-11%	8%	-4%	23%
Cc1cc(Nc2cccc(Cl)c2)nc2ccc(NC(=O)Cc3cccc(C(F)(F)F)c3)cc12	-73%	?	-10%	nt	4µM*
